# Shown are actives, neighbours in structure and some others; about 1.6% of the full set was active somewhere.
# KCNQ2 enhance – KCNQ2 (rat) channel potentiation; B-score at 10 µM; hit rate 0.54% among 310,000; O88943; CHO-K1 KCNQ2, FluxOR thallium flux fluorescence; active compounds read high;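 active = fluorescence ratio B-score at least 3 SD of library B-scores, with initial fluorescence B-score within 3 of them, cut at about 5.3 in these data; same plate scores as AID 2156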;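 also: B-score of peak minus minimum over baseline fluorescence ratio after K+ and Tl+ stimulus; positive B-score means potentiation of KCNQ2 with more thallium influx and brighter signal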
# KCNQ2 inh – blocks the rat KCNQ2 potassium channel; O88943; CHO-K1 KCNQ2, FluxOR thallium flux, 20 min; active compounds read low; B-score at 10 µM; hit rate 1.1% among 310,000;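 active = fluorescence ratio B-score at most minus 3 library SDs, with starting brightness B-score within 2 library SDs, cut at about -5.5 in these data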
# The depositor's hits bear a star; i = inactive; . = no result shown.
SMILES,KCNQ2 enhance,KCNQ2 inh
COc1ccc(C(=O)CCN2CCN(c3ccccc3OC)CC2)cc1,.,i
CCCSc1cc(NCCOC(=O)CCC)c([N+](=O)[O-])c2nonc12,.,i
O=C(Nc1ccc(F)cc1Cl)C1CCN(C(=O)Nc2ccccc2)CC1,1,i
CN(CC(=O)Nc1ccc(F)cc1Cl)Cc1cccs1,.,i
CCOC(=O)CSC1=N/C(=C\c2ccc(OC)c(OC)c2)C(=O)N1C,1.8,i
Cc1ccc(S(=O)(=O)N2CCC(=O)N(C(COCc3ccc(Cl)cc3Cl)Cc3ccccc3)CC2)cc1 (configuration not stated),-6,-6*
CCCn1c(C)cc(C(=O)CSc2nc3ccccc3c(=O)n2Cc2ccco2)c1C,-6,-6*
Cc1nc2scc(C)n2c(=O)c1S(=O)(=O)N1CCN(c2cccc(C(F)(F)F)c2)CC1,0.01,i
COC(=O)c1ccc2c(=O)n(CCN3CCOCC3)c(SCC(=O)Nc3ccc(OC)cc3OC)nc2c1,.,i
O=C(CN1C(=O)c2ccccc2C1=O)Nc1cccc(S(=O)(=O)Nc2ccccc2Cl)c1,.,i
COc1ccc(-c2cc(C(=O)NNC(=O)c3csc(N4CCOCC4)n3)c3ccccc3n2)cc1OC,0.04,i
CC(NC(=S)NCCc1ccccc1)C(c1cccs1)N1CCN(Cc2ccccc2)CC1 (configuration not stated),.,i
CCCc1cc(C(=O)Nc2cccc(Cl)c2C)no1,.,i
O=S(=O)(c1cnc[nH]1)N1CCN(C(c2ccc(F)cc2)c2ccc(F)cc2)CC1,.,i
COc1cc(CCN2C(=O)c3cccc4cccc(c34)C2=O)c(S(=O)(=O)N2CCCCCC2)cc1OC,.,i
CCC(=O)Nc1ccc(NC(=O)C23CC4CC(CC(C4)C2)C3)cn1,.,i
Cc1cccc(NCc2nc3ccccc3n2C)c1,0.47,i
CN(C)CCNC(C(=O)Nc1cc(Cl)cc(Cl)c1)c1ccccc1 (configuration not stated),.,i
O=C(CSc1nnnn1C1CCCC1)N1CCCc2ccccc21,.,i
COc1ccc(C(=O)COC(=O)c2nn(C)cc2Cl)cc1,.,i
O=C(NC(=S)NNC(=O)c1ccccc1O)c1ccccc1,.,i
CN(C)CCCn1c(SCC(=O)N2c3ccccc3Sc3ccccc32)nc2ccccc2c1=O,-6.4,-6.4*
CS(=O)(=O)N1CCN(c2ccccc2NC(=O)c2cccc3ccccc23)CC1,.,i
CCOc1ccc(CSC(=N)N)cc1,1.5,i
CCC1(CC)C(=O)C2=C3C1[C@H](C(=O)OC)CC(C(=O)OC)C[C@H]3n1c(=O)n(C)c(=O)n1[C@H]2C (some centres not stated),-7.5,-7.5*
SMILES,KCNQ2 enhance,KCNQ2 inh
COc1ccc(-n2ccn(CC(=O)Nc3ccc(OC)cc3OC)c(=O)c2=O)cc1,.,i
Cc1ccc(NC(=O)c2ccc3ncsc3c2)cc1S(=O)(=O)N(C)C,2.8,i
OC(c1ccccc1)(c1ccc(F)cc1)C(c1ccccc1)N1CCOCC1 (configuration not stated),-5.7,-5.7*
CCOC(=O)c1ccccc1NC(=O)C1CCN(c2ncnc3sc(C)c(C)c23)CC1,-6,-6*
O=C(C[n+]1cc(-c2ccc(Cl)cc2)n2c1CCCCC2)c1ccccc1,.,i
COc1cccc(OC)c1C(=O)NC(=O)Oc1c(F)cccc1F,.,i
CC(NC(=O)/C(C#N)=C/c1ccco1)c1ccccc1 (configuration not stated),.,i
Cc1ccccc1-n1nc2c(c1NC(=O)c1ccco1)CS(=O)(=O)C2,0.64,i
COc1ccc(C(=O)NC(=S)Nc2ccc(S(N)(=O)=O)cc2)cc1,1.6,i
O=C1c2ccccc2C(=O)N1CCC(c1ccc(F)cc1)c1ccco1 (configuration not stated),.,i
COc1ccc(/C=N/n2cnnc2)cc1Br,.,i
CNS(=O)(=O)c1ccc(NC(=O)c2ccccn2)cc1,1.9,i
Cn1nc(-c2ccccc2)c(C#N)c1Sc1cccc(Cl)c1,-8.1,-8.1*
CCN(CC)c1ncnc2c1cnn2Cc1ccc(Cl)cc1,0.51,i
CC(=O)N(c1cccc(Br)c1)c1nc(C)cc(C)c1C#N,.,i
CCCCn1c(SCc2nc3ccccc3s2)nc2ccccc2c1=O,-7.8,-7.8*
CCOC(=O)c1oc2ccccc2c1NC(=O)c1ccc(Cl)s1,-7.6,-7.6*
COc1ccc(-c2csc(N(Cc3ccco3)C(=O)c3cccs3)n2)cc1,-6,-6*
CSCCC(NS(=O)(=O)c1ccccc1F)C(=O)OCc1ccccc1Cl (configuration not stated),-6.2,-6.2*
CN(C(=O)c1ccc(COc2ccccc2Br)o1)c1ccccc1,-6.2,-6.2*
O=C(NCc1ccccc1)NC1(C(=O)N2CCN3CCCC3C2)CCCCC1 (configuration not stated),1.6,i
c1ccc(CN2CCN(c3ncnc4c3[nH]c3ccccc34)CC2)cc1,-8.1,-8.1*
O=C(NC(=S)NCc1ccccc1)c1ccccc1F,0.78,i
COc1ccc(C)cc1NC(=O)CCCNC(=O)Cn1cnc2sc(C)c(C)c2c1=O,.,i
CCOc1ccc2nc(SCC(=O)N3CCCc4ccccc43)sc2c1,.,i
SMILES,KCNQ2 enhance,KCNQ2 inh
Cc1cc(C)c2nc(N3CCCC(C(=O)NCCCN4CCOCC4)C3)sc2c1 (configuration not stated),.,i
COc1ccc(-c2cc3nc(C)cc(N4CC(C)CC(C)C4)n3n2)cc1 (configuration not stated),-6,-6*
CCOC(=O)C1(CCc2ccccc2)CCN(Cc2ccn[nH]2)CC1,.,i
CC1(C)CC(=O)C2=C(C1)OC1=C(C(=O)CC(C)(C)C1)C2(C)C,1,i
Cc1ccc(NC(=O)c2cc(C)nc3ccccc23)cc1,0.37,i
Cc1nn2cnnc2c(C)c1Cc1c(F)cccc1Cl,1.4,i
COc1cc(NC(=O)c2cc(CC(C)C)on2)c(OC)cc1Cl,-7.8,-7.8*
COc1ccc(C2NC(C(=O)O)Cc3c2[nH]c2ccccc32)cc1CN1CCN(c2ccc(F)cc2)CC1 (configuration not stated),-5.7,-5.7*
CC(C)COc1ccc(C(=O)Nc2scc(-c3ccc(Cl)cc3Cl)c2C(N)=O)cc1,-7.1,-7.1*
O=C(COc1ccc(C(=O)NCCN2CCOCC2)cc1)Nc1cccc(C(F)(F)F)c1,-5.7,-5.7*
O=C(NCC1CCCN1S(=O)(=O)c1cccs1)c1ccc(Cl)cc1 (configuration not stated),.,i
Cc1ccc(N(C(=O)NC2CCCCC2)C2=NCCCCC2)cc1,-5.8,-5.8*
Cc1cc(OC2CCCCC2)nc(-c2ccccc2O)n1,-5.8,-5.8*
CCOc1ccc(CCNC(=O)COC(=O)CSc2ccccc2C)cc1OCC,.,i
Cc1ccc(C(=O)NCCCc2ccccc2)c(Cl)c1,.,i
COc1cc(NC(=O)c2ccnnc2)cc(C(=O)Nc2cccc(C(F)(F)F)c2)c1,-5.8,-5.8*
Cc1ccc2nc(C)c3c(c2c1)OC(C(C)(Cl)Br)C3 (configuration not stated),-5.7,-5.7*
O=C(/C=C/c1ccc([N+](=O)[O-])cc1)c1ccco1,-7.3,-7.3*
Cc1cccc(C(=O)Nc2ccc(C(=O)/C=C/c3cccnc3)cc2)c1,.,i
